# LASV entry inh – inhibitors of Lassa virus binding or cell entry | hit rate 1.2% among 300,000 | Lassa virus pseudotype entry inhibition, cell reporter | Potency, µM (doses to about 37.9 µM), actives largely listed as inhibitors | AID 540256; calls by dose curve; tested in HEK293 cells; further: nearly all actives have a fitted effect of over 50% in size
# MARV entry inh – Marburg virus entry inhibition | Potency, µM (doses to about 37.8 µM), usual class: inhibitors | Marburg virus pseudotyped entry inhibition, cell reporter | hit rate 1.8% among 300,000; calls by dose curve; tested in HEK293 cells
# HCV inhibitor – inhibitors of hepatitis C virus infection. Huh7.5.1 HCVcc-Cre infection, luciferase reporter, 44 h. Potency, µM (titrated, usually from 41.8 µM), hits mostly inhibitors. hit rate 3.4% among 340,000; active means well fitted inhibition curve with a large enough effect; inconclusive means small, poorly fitted or top-dose-only effect, or another doubt; inactive means no such curve, though single readings can be large or run the other way
#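 A cell-based infection assay in which seeded cells (1,000 per well) receive test compound after 4 h, are inoculated with HCVcc-Cre at approximately 0.5 moi, and are incubated 44 h before luminescence detection.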
# FMDV antiviral – blocks foot and mouth disease virus; Potency, µM (titrated, usually from 57.9 µM), actives largely listed as inhibitors; AID 1159524; hit rate 1.2% among 410,000; FMDV antiviral cell-based qHTS; calls by dose curve; tested in HEK293T cells; further: read-out not given here; nearly all actives have a fitted effect of over 45% in size
# HCMV antiviral – blocks human cytomegalovirus replication; activity change, negative = inhibition, % at 57.5 µM; AID 1259415; HFF cells, HCMV-luciferase reporter, 72 h; hits give low values; hit rate 4.5% among 410,000; in the data active means activity change below about -60%; inconclusive means no clear call, values can overlap the other calls; inactive means above about -39%
#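 Two-dose cell screen: HFF monolayers treated with compounds and infected with luciferase-expressing HCMV at 1 PFU/cell, 72 h at 37C, then lysed for luciferase measurement.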
# Numbers stand for hits; . = inactive; ? = inconclusive; / = not tested or not shown. Rows were chosen to be rich in hits. Some 7.9% of all compounds tested hit in one or more screens of this group.
SMILES,LASV entry inh,MARV entry inh,HCV inhibitor,FMDV antiviral,HCMV antiviral
COCCNC(=O)[C@@H]1[C@@H](CO)[C@@H]2Cn3c(cccc3=O)[C@H]1N2Cc1cccc(Cl)c1,/,/,/,/,.
COc1cc2c(cc1NC(=O)/C=C/c1cc(OC)c(OC)c(OC)c1)oc1ccccc12,?,8.9µM,8.9µM,?,.
CC(C)c1ccc(S(=O)(=O)Nc2cc3c(cc2NCc2ccccc2)n(C)c(=O)n3C)cc1,.,?,/,.,.
Cc1ccsc1C(=O)N(Cc1cc2ccc(F)cc2nc1N1CCC(O)CC1)CC1CCCO1 (stereo not drawn),/,/,/,.,/
CC(C)(C)C(=O)Nc1nnc(SCC(=O)NCc2cccs2)s1,?,.,.,.,.
CCN(Cc1ccccc1)C(=O)c1c(C)oc2ncn(C)c(=O)c12,?,/,/,.,.
CN=C1S/C(=C\c2ccc(SC)cc2)C(=O)N1C,?,.,?,.,.
Cc1cc(/C=C2/C(=O)NN(c3ccccc3)C2=O)c(C)n1-c1ccc(O)cc1,?,7.08µM,?,17.8µM,-86.1
Cc1ccc(COCCN2CCN(S(=O)(=O)c3ccccc3)CCC2=O)cc1,/,/,.,.,.
O=C(NCCO)c1cn(C2CCN(Cc3c(F)cccc3Cl)CC2)nn1,/,/,/,.,/
CN1CCc2c(n(CC(O)CNCc3ccccc3)c3ccccc23)C1=O (stereo not drawn),/,/,?,.,.
CC(CCc1ccccc1)NCC#N (stereo not drawn),/,/,.,.,-61.1
CCN(CC)CCNC(=O)c1ccc(NC(=O)c2ccc(S(=O)(=O)N3CCCCCC3)cc2)cc1,.,?,10µM,.,.
c1ccc(-c2nc3n(c2-c2ccc4c(c2)OCO4)CCC3)nc1,10µM,/,/,/,/
Cc1ccc(CSc2nc3cccnc3n2Cc2ccc(C(=O)NCc3ccco3)cc2)cc1,.,/,/,.,.
CCOC(=O)C1(C(=O)OCC)COC(=O)C1CN1Cc2cc3ccccc3nc2C1 (stereo not drawn),/,/,/,28.2µM,.
COc1cc(/C=C/C(=O)O)ccc1O,/,/,.,.,/
CCOc1ccc(S(=O)(=O)N2CCCC(C(=O)NCc3ccncc3)C2)cc1C (stereo not drawn),.,?,?,.,-76
COc1ccccc1C(=O)N1CCCC(c2nc(SCCN3CCOCC3)ncc2C)C1 (stereo not drawn),/,/,/,.,/
CCc1ccc(NS(=O)(=O)c2ccc3c(c2)oc(=O)n3C)cc1,/,/,?,.,?
O=C(c1cccc(F)c1F)N1CCOc2ccc(CN3CCN(Cc4ccccn4)CC3)cc2C1,/,/,/,.,/
CCOc1ccccc1NC(=O)Nc1cc(C(=O)NCc2ccc(C)cc2)ccc1N1CCCC1,.,/,/,.,-85
Cc1ccc(Cl)cc1NC(=O)c1cnn2c1NC(c1ccco1)CC2C(F)(F)F (stereo not drawn),?,?,25µM,?,?
O=C(C1CCC(CNS(=O)(=O)c2cccc3cccnc23)CC1)N1CCc2ccccc21 (stereo not drawn),/,/,?,?,-61.0
COc1ccc(C(=O)Nc2cccc(C)n2)cc1S(=O)(=O)N1CCCc2ccccc21,?,?,2.5µM,.,-72
SMILES,LASV entry inh,MARV entry inh,HCV inhibitor,FMDV antiviral,HCMV antiviral
N#Cc1nc(Nc2cccc(Cl)c2)c2ncn(C3CCCC3)c2n1,/,/,/,.,-87.0
O=C1/C(=C\c2ccccc2)CN(C(=O)CCN2CCCCC2)C/C1=C/c1ccccc1,?,1µM,?,7.9µM,-100
CCOCCCn1c(=N)c(C(=O)NCc2ccc3c(c2)OCO3)cc2c(=O)n3cccc(C)c3nc21,?,5.2µM,.,.,?
O=C(COc1ccc(Br)cc1CNC1CCCCC1)NCCc1ccccc1,?,11.2µM,?,.,.
O=C(CCN1CCN(C(c2ccccc2)c2ccccc2)CC1)N/N=C/c1ccc(O)cc1O,?,?,7.9µM,.,.
CCc1nc2ccccc2c(C(=O)Oc2cccc3cccnc23)c1C,.,.,2.2µM,.,.
COC(=O)c1c(C)nn(-c2ccc(F)c(Cl)c2)c1-c1cc(C)on1,?,4.5µM,8.9µM,?,.
CC(CS(=O)(=O)c1ccccc1[N+](=O)[O-])N1CCOCC1 (stereo not drawn),.,.,.,.,-81
O=c1c2ccccc2sc2c(CO)ccc(NCCN3CCCCC3)c12,?,?,?,?,-97.9
COc1ccc(-c2c3c(=O)n(C)c(=O)n(C)c3cn2-c2cccc(N)c2)cc1,?,.,/,.,.
CCS(=O)(=O)NCc1c(C)ncc2c1CCN(C(=O)c1ccc(F)cc1)C2,/,/,/,.,/
CCOC(=O)c1cccc(NC(=O)CCc2nc3cccnc3n2-c2ccccc2)c1,?,.,/,.,.
Cc1cc(C)cc(NC(=O)c2ccc([N+](=O)[O-])o2)c1,?,?,?,.,.
COc1ccc(OC)c(-c2csc(NC(=O)Cc3ccc(F)cc3)n2)c1,?,?,?,.,.
CCOc1ccc(CNC(=O)C(C)n2nc(C)c3c(C)n(-c4ccccc4)nc3c2=O)cc1 (stereo not drawn),/,/,.,.,?

# Screens: PubChem, National Center for Advancing Translational Sciences (NCATS)
